Each structure is given as a SMILES string. Calls of active or inactive are those of the source.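 Rule for the calls: active = compounds that lower viability of the colon cancer cells in the luminescence readout, with no numeric limit stated; inactive = the rest.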 Peptide text beside a SMILES is read from it.

The nature of the assay: CellTiter-Glo luminescent readout of SW480 viability loss, NPC library primary (AID 1117343). The following applies: CellTiter-Glo luminescence; at 20 µM (top of the series). A general note: ATP-based viability assays read luminescence as a measure of living cells.
With `CCCC(C(=O)OCCN(CC)CC)(c1ccccc1)c1ccccc1`, the viability decrease (inhibition) was 76.5% (active).

For `O=C(Nc1ccc([N+](=O)[O-])cc1Cl)c1cc(Cl)ccc1O`, the viability decrease (inhibition) is 120% (active). Next, `C=CC(N)CCC(=O)O` (stereo not drawn): -15.3% (inactive); `CC1(C)O[C@@H]2C[C@H]3[C@@H]4CCC5=CC(=O)CC[C@]5(C)[C@@]4(F)[C@@H](O)C[C@]3(C)[C@]2(C(=O)CCl)O1`: 9.4% (inactive). Next, `CNC1(C)C2CCC(C2)C1(C)C` (stereo not drawn): 8.7% (inactive). Next, `NCCS`: -332% (inactive); `OC[C@H]1O[C@@H](O[C@@H]2[C@@H](CO)O[C@](O)(CO)[C@H]2O)[C@H](O)[C@@H](O)[C@H]1O`: 86.9% (active); `Nc1c2c(nc3ccccc13)CCCC2O` (stereo not drawn): 26.9% (inactive).

Turning to `CSc1ccc2c(c1)C(N1CCN(C)CC1)Cc1ccccc1S2` (stereo not drawn), the viability decrease (inhibition) is 132% (active). As for `Cc1ccc(C(=O)Nc2ccc(S(=O)(=O)O)c3cc(S(=O)(=O)O)cc(S(=O)(=O)O)c23)cc1NC(=O)c1cccc(NC(=O)Nc2cccc(C(=O)Nc3cc(C(=O)Nc4ccc(S(=O)(=O)O)c5cc(S(=O)(=O)O)cc(S(=O)(=O)O)c45)ccc3C)c2)c1`, the figure is -22.7% (inactive); as for `C[N+]1(CCCCC[N+]2(C)CCCC2)CCCC1`, -8.4% (inactive); as for `CCCCCN(CCCCC)C(=O)C(CCC(=O)O)NC(=O)c1ccc(Cl)c(Cl)c1` (stereo not drawn), 40.9% (inactive). As for `NC(=O)NO`, the figure is 8.5% (inactive). As for `CCOC(=O)C(C)(C)Oc1ccc(Cl)cc1`, the figure is 7.5% (inactive); as for `CC(=O)OC(C)C[N+](C)(C)C` (stereo not drawn), -21.3% (inactive); as for `NNc1nncc2ccccc12`, 4.9% (inactive). Regarding `CCOC(=O)NNc1nncc2ccccc12`, the viability decrease (inhibition) is 9.4% (inactive). Consider `COC(=O)[C@H](Cc1ccccc1)NC(=O)[C@@H](N)CC(=O)O` (H-Asp-Phe-OMe), for which the viability decrease (inhibition) is -6.8% (inactive). As for `COc1ccnc(CS(=O)c2nc3ccc(OC(F)F)cc3[nH]2)c1OC` (stereo not drawn), the viability decrease (inhibition) is -0.2% (inactive).

As to `COC(=O)[C@@H]1[C@H]2C[C@H]3c4[nH]c5ccccc5c4CCN3C[C@@H]2CC[C@@H]1O`, the viability decrease (inhibition) is 18.3% (inactive).

Regarding `CC(=O)Oc1ccccc1C(=O)O`, the viability decrease (inhibition) is -3.9% (inactive).

As to `Cn1cnc2c1c(=O)[nH]c(=O)n2C`, the viability decrease (inhibition) was -8.1% (inactive). As for `O=C(COc1ccc(Cl)cc1)N1CCN(Cc2ccc3c(c2)OCO3)CC1`, the figure is 56.1% (active); as for `C[n+]1cc2c3c(ccc2c2ccc4cc5c(cc4c21)OCO5)OCO3`, 141% (active). As for `CN(C)[C@@H]1C(=O)C(C(N)=O)=C(O)[C@@]2(O)C(=O)C3=C(O)c4c(O)ccc(Cl)c4[C@@H](O)[C@H]3C[C@@H]12`, the figure is 107% (active); as for `Cc1cc(N)c2ccccc2[n+]1CCCCCCCCCC[n+]1c(C)cc(N)c2ccccc21`, 83% (active). As for `C=Cc1c(C)c2cc3[nH]c(cc4nc(cc5nc(cc1[nH]2)C(C)=C5CCC(=O)O)C(CCC(=O)O)=C4C)c(C)c3C=C`, the figure is 120% (active). As to `CCN(CC)C(C)CN1c2ccccc2Sc2ccccc21` (stereo not drawn), the viability decrease (inhibition) was 109% (active). For `NCCCCCC(=O)O`, the viability decrease (inhibition) was 9.9% (inactive).

In the case of `CCN(CC)CCNC(=O)c1ccc(NC(C)=O)cc1`, the viability decrease (inhibition) is 25.6% (inactive). Next, `CCOC(=O)c1ccc(N)cc1`: 87.8% (active). Next, `CNC[C@H](O)c1cccc(O)c1`: 12.3% (inactive).

Consider `O=c1c(O)c(-c2ccc(O)c(O)c2)oc2cc(O)cc(O)c12`, for which the viability decrease (inhibition) is 70.2% (active). Turning to `O=C(OCC(O)CO)c1ccccc1Nc1ccnc2cc(Cl)ccc12` (stereo not drawn), the viability decrease (inhibition) is 53.8% (active). Next, `CC(=O)O[C@]1(C(C)=O)CC[C@H]2[C@@H]3C=C(Cl)C4=CC(=O)[C@@H]5C[C@@H]5[C@]4(C)[C@H]3CC[C@@]21C`: 48.9% (inactive); `C[C@H]1O[C@@H](n2cc(F)c(=O)[nH]c2=O)[C@H](O)[C@@H]1O`: 20.6% (inactive); `CC1(C)NC(=O)N(c2ccc([N+](=O)[O-])c(C(F)(F)F)c2)C1=O`: 18.3% (inactive). As for `C[N+](C)(C)CCCCCC[N+](C)(C)C`, the figure is -4.3% (inactive).

(Values after PubChem BioAssay.)
